# Test results reported in paper PMC5540273 (PLoS ONE, 2017).
# Test system: T1, YANK2
# T1 construct: gene STK32B
# Conditions: concentration: 1 μM, replicates: in singlicate; n = 1
# 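Also: KINOMEscan kinase panel screen.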
row,SMILES,%Inh
1,CN1CCN(Cc2cccc(-c3ccc4c(Nc5ccc(Oc6ccccc6)cc5)ccnc4c3)c2)CC1 [GW578342],0%
2,O=C(Nc1ccccc1F)NC1CCN(c2ccnc(Nc3ccc(F)cc3)n2)CC1 [GSK1379800],0%
3,Cl.c1ccc(-c2ccc3c(Nc4ccc5[nH]ncc5c4)ccnc3c2)nc1 [GW440137],1%
4,CCn1c(-c2nonc2N)nc2c(C#CC(C)(C)O)nc(OC[C@H](N)c3ccccc3)cc21 [GSK943949],0%
5,O=C(Nc1cccc(-c2nn3ccccc3c2-c2ccnc(Nc3cccc(C(F)(F)F)c3)n2)c1)c1c(F)cccc1F [GSK292658],7%
6,Cn1cc(-c2ccc3c(c2)CCN3C(=O)Cc2cccc(F)c2)c2c(N)ncnc21 [GSK2603358],0%
7,COc1cc(Nc2nccc(N3CCC(NC(=O)c4cc5ccccc5s4)C3)n2)cc(OC)c1OC (stereo not shown) [GSK1379760],11%
8,COCCOCCOc1cc2ncc3c4ccc(C#N)cc4[nH]c3c2cc1OC,0%
9,Cl.Cl.NCC(NC(=O)c1cc(-c2ccccc2)c(-c2ccnc3[nH]ccc23)s1)c1ccccc1 (stereo not shown) [GSK1321561],35%
10,COc1cc(Nc2nccc(-c3c(-c4cccc(NC(=O)c5c(F)cccc5F)c4)nn4ncccc34)n2)cc(OC)c1OC [GSK327238],89%
11,CN(C)S(=O)(=O)c1cc(-c2ccc3nccc(-c4cccc(S(N)(=O)=O)c4)c3c2)cnc1N [GSK1669921],0%
12,Cl.Cl.NCC(NCc1ccc(-c2ccnc3[nH]ccc23)s1)c1ccccc1 (stereo not shown) [GSK1321565],0%
13,Cc1ccc(S(=O)(=O)Nc2ccc(Nc3nccc(Nc4cccc5[nH]ncc45)n3)cc2)cc1 [GSK581271],0%
14,CC(=O)Nc1nc2cnc(Nc3cc(NC(=O)c4cccc(C5(C#N)CC5)c4Cl)ccc3C)nc2s1,12%
15,CNC(=O)c1ccccc1Nc1nc(Nc2ccc(N3CCOCC3)cc2)ncc1Cl.Cl [GSK1576028],30%
16,Cc1ccc(C(=O)N2CC[C@@H](O)C2)cc1-n1c(C)cc(OCc2ccc(F)cc2F)c(Br)c1=O,0%
17,COc1ccc(Nc2nccc(N3CCC(NC(=O)Nc4cccc(OC)c4)C3)n2)cc1 (stereo not shown) [GSK1379742],0%
18,Cl.Cl.NCC(C(=O)Nc1cc(Br)c(-c2ccnc3[nH]ccc23)s1)c1ccccc1 (stereo not shown) [GSK1269851],0%
19,Oc1cc(Nc2ccnc3cc(I)ccc23)ccc1F [GW552771],22%

row,SMILES,%Inh
1,COc1ccc(Nc2nccc(NCCNC(=O)c3cc4ccccc4s3)n2)cc1 [GSK1379896],0%
2,CCS(=O)(=O)c1ccc(OC)c(Nc2nccc(-c3c(-c4cccc(NC(=O)c5c(F)cccc5F)c4)nn4ncccc34)n2)c1 [GSK326180],56%
3,COc1cccc(C(=O)Nc2cccc(Oc3ccc4nc(NC(=O)C5CC5)cn4n3)c2)c1,0%
4,CN(C)Cc1ccc(-c2ccc3c(Nc4ccc(Oc5ccccn5)cc4)ccnc3c2)o1 [GW567148],0%
5,Clc1ccc(-c2nn3ncccc3c2-c2ccnc(Nc3ccc4c(c3)OCCO4)n2)cc1 [GW829116],21%
6,Cl.c1ccc(-c2ccc3c(Nc4ccc5[nH]ccc5c4)ccnc3c2)nc1 [GW440138],0%
7,Fc1ccc(-c2ncn(C3CCNCC3)c2-c2ccnc(Oc3ccc(-c4ccccc4)cc3)n2)cc1 [SB-245391],85%
8,O=C(Nc1cccc(Oc2ccc3nc(NC(=O)C4CC4)cn3n2)c1)c1ccccc1C(F)(F)F,0%
9,COc1cccc(C2=C(Nc3ccc(Cl)c(C(=O)O)c3)C(=O)NC2=O)c1 [SB-390769],7%
10,Cc1ccc(C(=O)Nc2ccc(Nc3ccnc4cc(-c5nccs5)ccc34)cc2O)cc1.Cl [GW494702],0%
11,Cc1ccc(C)c(NC(=O)NC2CCN(c3ccnc(Nc4ccc(F)cc4)n3)C2)c1 (stereo not shown) [GSK1379720],0%
12,COc1ccc(-c2coc3ccc(-c4nnc(SCc5ccc(OC)c(C(F)(F)F)c5)o4)cc23)cc1,0%
13,COc1cc(Nc2ncc3c(C)nc(-c4cc5ccccc5[nH]4)n3n2)cc(OC)c1OC [GW869516],0%
14,O=C(NC1CCN(c2ccnc(Nc3ccc(F)cc3)n2)C1)c1cc2ccccc2s1 (stereo not shown) [GSK1379716],20%
15,Cn1cc(-c2ccc3c(c2)CCN3C(=O)Cc2cccc(Cl)c2)c2c(N)ncnc21 [GSK2606590],0%
16,COC(=O)Nc1nc2ccc(Oc3ccc(NC(=O)Nc4cc(C(F)(F)F)ccc4F)cc3)cc2n1C.Cl [GW692089],19%
17,O=C(O)C(F)(F)F.O=C(O)C(F)(F)F.O=c1[nH]ccc2nc(N[C@@H]3CCCNC3)nc(Nc3ccc(S(=O)(=O)N4CCOCC4)cc3)c12 [GSK2177277],89%
18,CCn1c(-c2nonc2N)nc2c(C#CC(C)(C)O)ncc(OCCCCN)c21.O=C(O)C(F)(F)F.O=C(O)C(F)(F)F [GSK507274],0%
